Screens from PubChem.
Tat export inh – E. coli Tat export inhibitors, primary screen, MC4100, TorA-mCherry reporter, fluorescence, single point | inhibition, % at 10 µM | 340,000 compounds, 0.036% hits | AID 488895, 2010;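 active = mean replicate inhibition at least 50% and at least half of replicates individually reaching 50%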;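 also: exported cargo escapes ClpAP degradation while cytoplasmic cargo is degraded and loses fluorescence; 0% = median of neutral control wells and 100% = median of NaSCN control wells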
E coli growth-1 – E. coli growth inhibition, primary screen, OD600; 330,000 compounds, 0.21% hits; Escherichia coli growth, 23 h; stronger effect = lower value; OD600 absorbance (concentration not given with the values);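 active = OD600 absorbance below the run mean of sample wells minus 3.6 SD, in any replicate, cut at about 0.56 in these data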
AddAB inh – growth inhibition of E. coli expressing H. pylori AddAB, primary screen, AddAB inhibitor project, absorbance | inhibition, % at 11.9 µM | 330,000 compounds, 0.29% hits | AID 435030, 2010; in the data active = inhibition above about 12%;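 also: 0% = vehicle wells of infected cells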
phage Ecoli inh – growth loss of phage-infected E. coli, primary screen, RecBCD inhibitor project, absorbance, with phage, HTS. inhibition, % at 11.9 µM. 360,000 compounds, 0.26% hits. AID 651602, 2012; in the data active = inhibition above about 11%
E coli growth-2 – E. coli V3065 growth inhibition, primary screen, counter-screen for AddAB inhibitor project, absorbance, OD600 | 330,000 compounds, 0.27% hits | AID 449728, 2010 | 18 h | inhibition, % at 11.9 µM;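 active = inhibition above the campaign's mean inhibition across all tested compounds plus 3 SD, cut at about 9.9% in these data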;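 also: uninfected addAB+ strain grown without phage in ampicillin broth; 0% = DMSO wells and 100% = ciprofloxacin 0.95 µg/ml wells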
AddAB confirm – growth loss of phage-infected E. coli expressing H. pylori AddAB, confirmation, AddAB inhibitor project, absorbance, E. coli V3065, T4 phage, triplicate | OD; T4 phage with gene 2 nonsense mutations | shares compounds with AddAB inh | 880 compounds, 64% hits | inhibition, % at 11.9 µM;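 active = mean inhibition above a set limit taken from the earlier primary screen, cut at about 13% in these data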;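 also: higher means less bacterial growth since AddAB block lets phage replicate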
RecBCD counter – growth loss of RecBCD+ E. coli with mutant T4 phage, counter-screen for AddAB inhibitor project, absorbance, V66 E. coli. AID 488955, 2010. inhibition, % at 11.9 µM. OD growth. 880 compounds, 73% hits. shares compounds with AddAB inh;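 active = mean inhibition above the mean of solvent-only control wells plus 3 SD, cut at about 4% in these data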;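 also: optical density read after an 18 h incubation at 37 °C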
Bact viability – bacterial viability inhibition counter-screen, confirmation, counter-screen for AddAB inhibitor project, absorbance; shares compounds with AddAB inh; absorbance (AddAB counterscreen); inhibition, % at 11.9 µM; 880 compounds, 35% hits; AID 488956, 2010; in the data active = inhibition above about 25%
RecBCD conf – growth loss of phage-infected RecBCD+ E. coli, confirmation, RecBCD inhibitor project, absorbance, E. coli V66, T4 gene 2 phage; shares compounds with phage Ecoli inh; E. coli V66 + T4 2- phage, growth OD; inhibition, % at 11.9 µM; 890 compounds, 45% hits; AID 651982, 2013;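 active = mean inhibition over triplicates exceeding the hit threshold derived in the original primary screen, cut at about 11% in these data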
Ecoli viability – E. coli viability inhibition, counter-screen for RecBCD inhibitor project, absorbance, high throughput; shares compounds with phage Ecoli inh; absorbance (OD) growth; inhibition, % at 11.9 µM; 890 compounds, 29% hits; AID 651983, 2013; in the data active = inhibition above about 20%;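 also: E. coli strain V66 grown with compound alone and no phage infection; 0% = bacteria with DMSO vehicle only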
AddAB phage OD – growth loss of phage-infected AddAB-carrying E. coli, confirmation, counter-screen for RecBCD inhibitor project, absorbance, E. coli V3065, T4 phage; shares compounds with phage Ecoli inh; E. coli expressing H. pylori AddAB + T4 phage, OD growth; gene 2 mutant T4, recBCD-deleted host; inhibition, % at 11.9 µM; 890 compounds, 45% hits; AID 651984, 2013;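 active = mean inhibition above the solvent-only control wells' mean plus 3 SD, cut at about 22% in these data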;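 also: higher means less bacterial growth from phage killing when AddAB is blocked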
Numbers without * were called inactive; i = inactive; / = no result shown; ! = not confirmed by another sample. This is a sample that favours compounds with a hit; in the whole collection about 0.5% have one here.

SMILES	Tat export inh	E coli growth-1	AddAB inh	phage Ecoli inh	E coli growth-2	AddAB confirm	RecBCD counter	Bact viability	RecBCD conf	Ecoli viability	AddAB phage OD
COCCN=c1scc(-c2cccs2)n1/N=C/c1ccc(O)c(O)c1O	13	/	15*	15*	12*	14*	11*	12	8	8	12
CCCCC(=O)NC(c1ccc(N(C)C)cc1)c1ccc2cccnc2c1O (centres undefined)	20	/	25*	23*	35*	30*	23*	21	13*	15	14
Nc1ncn([C@@H]2O[C@H](CO)[C@@H](O)[C@H]2O)c(=O)n1	-2	/	96*	62*	93*	91*	29*	94*	48*	56*	103*
O=C(NC1CC=CCC(CC(=O)N(CCO)Cc2ccccc2)C(=O)NC(Cc2c[nH]c3ccccc23)COC1=O)OCC1c2ccccc2-c2ccccc21 (centres undefined)	/	0.71	/	/	/	/	/	/	/	/	/
COc1cc(-c2cc(=O)c3c(O)c(OC)c(OC)c(O)c3o2)ccc1O	11	0.75	9	7	3	/	/	/	/	/	/
C#CCOCCOCCOCCNc1nc(N2CCN(C(=O)C(C(C)CC)n3cc(C(N)CC(C)C)nn3)CC2)nc(N2CCN(C(=O)C(C(C)CC)n3cc(C(N)CC(C)C)nn3)CC2)n1 (centres undefined)	/	0.68	/	/	/	/	/	/	/	/	/
NC(=S)N/N=C/c1ncc(C(F)(F)F)cc1Cl	-4	/	23*	/	18*	18*	18*	18	/	/	/
CNCC(NCC(NCCCc1ccccc1)c1ccccc1)C(C)O (centres undefined)	/	0.66	/	/	/	/	/	/	/	/	/
CC1CCC(=O)N(CCC(Sc2ccccc2)c2ccccc2)CC1 (centres undefined)	/	0.68	/	/	/	/	/	/	/	/	/
COc1cc(-c2nnc(SCc3cc(=O)oc4cc(O)c(O)cc34)o2)cc(OC)c1OC	-3	0.63	18*	16*	18*	18*	16*	18	7	8	8
CCN(CC)CCN1C(=O)C(=O)C(=C(O)c2ccccc2)C1c1ccccc1F (centres undefined)	/	0.69	/	/	/	/	/	/	/	/	/
NC(=O)C1CCCNc2c(I)cc([N+](=O)[O-])cc2C(=O)NC(Cc2ccccc2)C(=O)NC(Cc2cnc[nH]2)C(=O)N1 (centres undefined)	/	0.69	/	/	/	/	/	/	/	/	/
Nc1nc(=S)c2ncn([C@@H]3O[C@H](CO)[C@@H](O)[C@H]3O)c2[nH]1	-25	/	89*	72*	76*	91*	63*	73*	57*	75*	81*
Cc1cccc(C)c1OCc1cc(C(=O)N(C)Cc2nc3ccccc3[nH]2)no1	-10	0.57	26*	14*	17*	19*	11*	16	11	14	38*
CCn1cc(C(=O)O)c(=O)c2cc(F)c(N3CCN(C(=S)NC(=O)c4c(OC)cccc4OC)CC3)cc21	26	0.07*	99*	99*	98*	99*	99*	99*	102*	102*	103*
CC(C(N)C(=O)NC(C(=O)O)C1OC(n2ccc(=O)[nH]c2=O)C(O)C1O)C(O)c1ccc(O)cn1 (centres undefined)	/	0.68	/	/	/	/	/	/	/	/	/
CC(C)(C)OC(=O)NCCCCC(NC(=O)c1[nH]cnc1C(=O)Nc1ccc(Cl)cc1)C(=O)OC(C)(C)C (centres undefined)	/	0.7	/	/	/	/	/	/	/	/	/
C=CCNC(=S)N/N=C(\C)c1ccccn1	-5	/	31*	38*	30*	31*	29*	25*	27*	34*	32*
O=[N+]([O-])c1ccc(/C=[N+](\[O-])CCO)o1	14	/	99*	97*	99*	98*	99*	99*	105*	107*	105*
Oc1ccc(CC2CNCCN2CCC23CC4CC(CC(C4)C2)C3)cc1 (centres undefined)	/	0.58	/	/	/	/	/	/	/	/	/
CC=C(C)C(=O)Nc1cccc(C2=NOC3(C2)CC(C(N)=O)N(C(=O)c2ccccc2C(=O)c2ccccc2)C3)c1 (centres undefined)	/	0.72	/	/	/	/	/	/	/	/	/
CCN(CC)c1ccc(/C=N/NC(=O)c2nnn(-c3nonc3N)c2C(C)C)c(O)c1	-32	/	27*	11*	20*	11	16*	7	6	9	8
Cc1nnc(SCC2=C(C(=O)O)N3C(=O)C(NC(=O)Cc4ccccc4)C3SC2)s1 (centres undefined)	8	0.6	2	2	-1	/	/	/	/	/	/
CC(=O)NC(c1cc(F)c2cccnc2c1O)C1CC1 (centres undefined)	16	0.68	-4	0	-2	/	/	/	/	/	/
Cc1cc(NC(c2ccc(Cl)cc2)c2ccc3cccnc3c2O)no1 (centres undefined)	-1	0.69	25*	23*	33*	25*	23*	21	14*	15	25*
SMILES	Tat export inh	E coli growth-1	AddAB inh	phage Ecoli inh	E coli growth-2	AddAB confirm	RecBCD counter	Bact viability	RecBCD conf	Ecoli viability	AddAB phage OD
COC(=O)c1ccc(C(NC(=O)c2ccco2)[C@]2(C)CC2C2CCCCC2)cc1 (some centres undefined)	/	0.64	/	/	/	/	/	/	/	/	/
C#CCOCCOCCOCCNc1nc(N2CCN(C(=O)C(C(C)C)n3cc(CCO)nn3)CC2)nc(N2CCN(C(=O)C(C(C)CC)n3cc(CCCN=C(N)N)nn3)CC2)n1 (centres undefined)	/	0.7	/	/	/	/	/	/	/	/	/
NC(=S)N/N=C/c1ccccc1O	3	/	3	2	2	/	/	/	/	/	/
O=C(CCn1cnc(-c2ccccc2)c1-c1ccccc1)N/N=C/c1ccccc1O	2	/	2	11*	1	/	/	/	3	2	5
N#Cc1ccc(C2=CC(=O)CC(c3ccc(Cl)cc3)C2)cc1 (centres undefined)	/	0.62	/	/	/	/	/	/	/	/	/
Cc1cc(C)c(NC(=O)c2cn3c4c(c(N5CCN(C)CC5)c(F)cc4c2=O)OCC3C)c(C)c1 (centres undefined)	36	0.049*	97*	97*	97*	101*	100*	101*	99*	100*	101*
CCn1cc(C(=O)NCCCO)c(=O)c2cc(F)c(N3CCN(C)CC3)cc21	94*	0.071*	99*	100*	99*	100*	99*	100*	99*	100*	98*
